Consider 23 sequences from paper PMC7819943, “Rice protein-binding microarrays: a tool to detect cis-acting elements near promoter regions in rice”.

Whole data set: some 68,000 sequences, median “fluorescence intensity (a.u.)” near 9,100, cut for the highest 2% near 16,000. Shown is part of a subset that was picked to be rich in the highest values.

Sequence of OsWRKY34 (Q0JBA9 entry or part of it): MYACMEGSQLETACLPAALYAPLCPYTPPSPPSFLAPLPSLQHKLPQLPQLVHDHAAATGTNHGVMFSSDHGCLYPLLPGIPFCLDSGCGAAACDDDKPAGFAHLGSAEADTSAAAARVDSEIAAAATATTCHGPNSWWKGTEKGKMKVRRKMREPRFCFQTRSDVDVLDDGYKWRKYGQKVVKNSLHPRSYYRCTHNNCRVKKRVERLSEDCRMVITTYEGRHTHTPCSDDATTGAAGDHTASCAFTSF

The target of this assay is OsWRKY34 (Oryza sativa, UniProt Q0JBA9 1-250). Put plainly: protein-binding microarray (RPBM); PBS, 2% BSA, 51.3 ng/ul salmon testes DNA, 50 uM zinc acetate, 200 nM TF, 25 C, 1 h; high values mean tight binding. The settings on record: protein: recombinant; tags: N-terminal polyhistidine and DsRed monomer fusion (pET32a); label: CyDye5-dUTP incorporated in the synthesized complementary strand; 3' TTTTT single-stranded linker to array surface; dsDNA, one strand shown. The procedure, abridged:
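In PBS with 2% BSA, salmon testes DNA and 50 µM zinc acetate, 200 nM protein was incubated on a custom Agilent array at 25 °C for 1 h and then washed off. The array had been made double-stranded by primer extension with Cy5-dUTP and blocked with 2% BSA. The proteins were transcription factors fused N-terminally to polyhistidine and DsRed, expressed in E. coli BL21-CodonPlus and purified on Ni–NTA. The binding signal is per-feature fluorescence intensity (arbitrary units) from an Axon 4000B scanner.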
“CGGGTTCAATATATTGTTTTTTTTAAGACTGGTTCAATATCGGAGTCACCTAGTGCAG”: the binding signal was 8880 fluorescence intensity (a.u.).

Turning to “TGGGAGGGTTTCTGATCATCAGCTGTCCTCTTTACCGGCACGGAGTCACCTAGTGCAG”, the binding signal was 11300 fluorescence intensity (a.u.). To “CATATGTTTACACCCAAATTTGGCACCTAGGATTAAAATACGGAGTCACCTAGTGCAG” belongs 8350 fluorescence intensity (a.u.). Take “TGCGGGGCGCAAGGCGCGCGGTAGGGGAGGGGTTAGCGCTCGGAGTCACCTAGTGCAG”: the binding signal was 8190 fluorescence intensity (a.u.).

Regarding “ACGCCGTTGATTTTTTTAAACATATTTGACCGTTCGTCTTCGGAGTCACCTAGTGCAG”, the binding signal is 11400 fluorescence intensity (a.u.).

Turning to “GTCGCTTGTCGTTGTTGCCCTGAACTGTTGGTGCTGGTTCCGGAGTCACCTAGTGCAG”, the binding signal was 9320 fluorescence intensity (a.u.). To “CAAACCTGTGTACTTTCTACGTGTTTTTTCTATGTTTCCGCGGAGTCACCTAGTGCAG” belongs 12100 fluorescence intensity (a.u.). Take “GGGGCGGAAACGGGCGAGGGAGGCGCGGGGAGGGTTTAAACGGAGTCACCTAGTGCAG”: the binding signal was 22600 fluorescence intensity (a.u.). The result for “CTCGCCGCCGGCCTCCTCCACCACCACCGACGACTCCGACCGGAGTCACCTAGTGCAG” reads 8430 fluorescence intensity (a.u.); that for “CCGTTTTAAAATGTTTGACACCGTTGACTTTTTAGTACATCGGAGTCACCTAGTGCAG”, 26100 fluorescence intensity (a.u.); that for “GCTCAGCCGCCGTCGCCAGTCCAACCTCCGCCACCGCGGCCGGAGTCACCTAGTGCAG”, 8640 fluorescence intensity (a.u.). The result for “CTTTTTTGGGTGATTTTTTTTCACTTGGGGTGGGTGATAACGGAGTCACCTAGTGCAG” reads 21800 fluorescence intensity (a.u.); that for “GCTGGAGGGGCTGGGGTATGTTCTTTTTGTATATGACGTTCGGAGTCACCTAGTGCAG”, 20300 fluorescence intensity (a.u.); that for “TTGGTGAGAACAGCCTTATCTCTATCGCTTTACTCTCTCTCGGAGTCACCTAGTGCAG”, 8150 fluorescence intensity (a.u.). Take “GCGCGGCGCGGCGGGACGGGGTGGGGCGAGGGCAGCAGCGCGGAGTCACCTAGTGCAG”: the binding signal is 8520 fluorescence intensity (a.u.). With “TGAATGCACCATGTCTTTTGCTCCGTCCGTCATAAAAAAACGGAGTCACCTAGTGCAG”, the binding signal was 8950 fluorescence intensity (a.u.).

As to “ATACTCGCTCCGTGTTTTAATATATGACGCTGTTGATTTTCGGAGTCACCTAGTGCAG”, the binding signal is 12700 fluorescence intensity (a.u.).

On to “TACCCACACACACACAAGAACACGCGCCACATTTGTCATTCGGAGTCACCTAGTGCAG”, for which the binding signal is 10900 fluorescence intensity (a.u.). To “GTTTTCTTTCTTTTTTTTTTCCACCTGTCGCACTGTACATCGGAGTCACCTAGTGCAG” belongs 11800 fluorescence intensity (a.u.); to “ATGTTGTCGTGTATCATTTGTTTTTCTTATGTTATTTTCTCGGAGTCACCTAGTGCAG”, 10700 fluorescence intensity (a.u.); to “GTCTCTCTCACCGTCTCCGTGCTCCTCCGCCGCCCAAGGGCGGAGTCACCTAGTGCAG”, 12900 fluorescence intensity (a.u.). To “TGTTATTATGTTTCAGGAATACTTCCTCTGGTTATAAATACGGAGTCACCTAGTGCAG” belongs 9850 fluorescence intensity (a.u.); to “CGGTGTACTACTTTTATATATGCAAACCTTTATTGCCTGACGGAGTCACCTAGTGCAG”, 10300 fluorescence intensity (a.u.).
